From PubChem BioAssay (Tox21) come the findings set out here.

The target of assay [1] is Glucocorticoid receptor (Homo sapiens) (UniProt P04150). The experiment in a line: qHTS assay to identify small molecule antagonists of the glucocorticoid receptor (GR) signaling pathway (AID 720692; active means well fitted inhibition curve with a large enough effect in the signal ratio in the repeat runs, not every such curve was filed as active; the % refers to the signal ratio). In outline: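 Fluorescence from cleaved LiveBLAzer B/G FRET substrate reports GRE-driven beta-lactamase in HeLa cells; compounds are tested against 5 nM dexamethasone (final) over 18 h at 37 C, substrate incubation 2 h at room temperature.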

Assay [2] addresses Estrogen receptor (Homo sapiens) (UniProt P03372). Description: qHTS assay to identify small molecule antagonists of the estrogen receptor alpha (ER-alpha) signaling pathway (AID 743069; active means well fitted curve in the direction sought with a large enough effect in the signal ratio in the repeat runs, not every such curve was filed as active; the % refers to the signal ratio). In outline: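 Compound effects are measured against 17beta-estradiol stimulation in HEK293 cells with a UAS-controlled beta-lactamase reporter for ER-alpha. Exposure lasts 18 hr at 37C; LiveBLAzer B/G FRET substrate follows for 2 hr at room temperature.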

The target is the same in assay [3]. Description: qHTS assay to identify small molecule agonists of the estrogen receptor alpha (ER-alpha) signaling pathway using the BG1 cell line (AID 743079; active means well fitted curve in the direction sought with a large enough effect in the repeat runs; an effect the other way counts as inactive or inconclusive; further: nearly all actives have a fitted effect of over 20% in size).
The target in assay [4] is Nuclear receptor subfamily 1 group I member 2 (Homo sapiens) (UniProt O75469). The experiment in a line: CYP3A4 induction through human pregnane X receptor (PXR) by small molecules, qHTS assay (AID 1346984; active means well fitted curve in the direction sought with a large enough effect in the repeat runs; an effect the other way counts as inactive or inconclusive; further: nearly all actives have a fitted effect of over 40% in size). Summed up: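 DPX-2 reporter cells; 24h cpd, 37C; Luciferin-IPA 3uM final x3h; One-Glo 30 min RT; lumi read.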
Assay [5] deals with Luciferin 4-monooxygenase (Photinus pyralis) (UniProt P08659). The experiment in a line: qHTS assay to identify small molecule inhibitors of firefly luciferase (AID 1224835; active means well fitted curve in the direction sought with a large enough effect in the repeat runs; an effect the other way counts as inactive or inconclusive; further: series mostly up to about 120 µM; nearly all actives have a fitted effect of over 25% in size). In outline:
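Inhibition of purified Photinus luciferase is measured by luminescence. Substrate levels (D-luciferin, ATP) sit at their KM values. Each compound is tested in a concentration series.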

A short description of assay [6]: qHTS RealTime-Glo MT Cell Viability Assay in HEK293 cells - 0 hour (AID 1224880; active means well fitted curve in the direction sought with a large enough effect in the repeat runs; an effect the other way counts as inactive or inconclusive; further: top concentration of the series differs between compounds; nearly all actives have a fitted effect of over 45% in size). Summed up:
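qHTS format; HEK293 cells with NanoLuc/prosubstrate reagent, 37 C/5% CO2 for 5 h pre-dosing; compounds 23 nL in DMSO; luminescence at each time point reflects viable cells.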

A short description of assay [7]: qHTS assay to identify small molecule antagonists of the progesterone receptor (PR) signaling pathway - cell viability counter screen (AID 1346798; active means well fitted curve in the direction sought with a large enough effect in the repeat runs; an effect the other way counts as inactive or inconclusive; further: series mostly up to about 92 µM; nearly all actives have a fitted effect of over 50% in size). In outline: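 Cytotoxicity read as CellTiter-Glo luminescence (30 min, room temperature) in the same wells as the beta-lactamase readout. HEK293T PR-UAS-bla cells in charcoal-stripped 2% FBS received compound and R5020, then 16 h at 37C, 5% CO2.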

Assay [8] is described as follows: Caspase-3/7 induction in HepG2 cells by small molecules, qHTS assay (AID 1346978; active means well fitted curve in the direction sought with a large enough effect in the repeat runs; an effect the other way counts as inactive or inconclusive; further: nearly all actives have a fitted effect of over 15% in size; further: potency means the concentration at half of the fitted maximal effect). In outline: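 Caspase-3/7 induction was measured by Caspase-Glo 3/7 luminescence (30 min, room temperature) after a 17 hr compound exposure of wild-type HepG2 cells seeded at 2,000 per well and pre-incubated 5 hr.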
Assay [9] can be described thus: qHTS assay to identify small molecule agonists of H2AX (AID 1224845; active means well fitted activation curve with a large enough effect in the signal ratio in the repeat runs, not every such curve was filed as active; the % refers to the signal ratio; further: potency means the concentration at half of the fitted maximal effect). In outline:
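Phospho-H2AX Ser139 measured by HTRF (ex 320 nm; em 665 and 620 nm) after 24 hr antibody incubation. Compounds, 15 concentrations, 0.76% DMSO, were applied to CHO-K1 cells for 3hr at 37C before lysis.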

The target in assay [10] is Acetylcholinesterase (Homo sapiens) (UniProt P22303). Description: Acetylcholinesterase (AChE) small molecule antagonists: colormetric cell-based qHTS assay (AID 1347395). Further: nearly all actives have a fitted effect of over 30% in size. Further: potency means the concentration at half of the fitted maximal effect. Summed up: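 Colorimetric readout: DTNB quantifies thiocholine from acetylthiocholine hydrolysed by endogenous AChE of SH-SY5Y cells (2,000/well, plated overnight). Compound pretreatment 30 min, substrate incubation 90 min, both 37 C.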

Assay [11] has the same target. The experiment in a line: Acetylcholinesterase (AChE) small molecule antagonists: enzyme-based qHTS assay (AID 1347397). Further: nearly all actives have a fitted effect of over 55% in size. The note with it: Potency: AChE enzyme activity inhibition; outcome: AChE enzyme activity inhibition. In outline: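 Absorbance-based detection of thiocholine with DTNB served as the read-out. Recombinant human AChE was exposed to compound for 30 min at RT before a 10 min RT incubation with acetylthiocholine.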

The target is the same in assay [12]. Description: Acetylcholinesterase (AChE) small molecule antagonists: fluorescence cell-based qHTS assay (AID 1347398). Further: nearly all actives have a fitted effect of over 50% in size. Further: potency means the concentration at half of the fitted maximal effect. The conditions noted are these: Potency: AChE activity; outcome: AChE activity. Summed up: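 Fluorimetric cell-based assay: intact SH-SY5Y cells, 30 min compound preincubation at 37 C, acetylthiocholine substrate with thiol probe Thiolite Green, 40 min RT development, fluorescence 490/520 nm.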

For assay [13] the target is unchanged. The experiment in a line: Acetylcholinesterase (AChE) small molecule antagonists: enzyme-based qHTS assay with human liver microsomes (AID 1347399). Further: nearly all actives have a fitted effect of over 60% in size. The note with it: Potency: qHTS inhibition; outcome: qHTS inhibition. Summed up: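 Recombinant human AChE (50 mU/mL in the enzyme mix) and human liver microsomes (0.25 mg/mL final) were preincubated with compound and NADPH (0.25 mg/mL final) for 30 min at 37 C. Acetylthiocholine/DTNB was then added; thiocholine was read colorimetrically after 10 min at room temperature.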

A short description of assay [14]: qHTS assay to identify small molecule antagonists of the estrogen receptor alpha (ER-alpha) signaling pathway using the BG1 cell line in the presence of 0.1 nM 17-beta-estradiol - cell viability counter screen (AID 1259241; active means well fitted curve in the direction sought with a large enough effect in the repeat runs; an effect the other way counts as inactive or inconclusive; further: nearly all actives have a fitted effect of over 40% in size). In outline: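 Cytotoxicity counter-screen: live-cell protease activity measured by fluorescence (30 min reagent step) in the same wells. Cells were VM7Luc4E2 with endogenous ER-alpha and ERE-driven luciferase, treated 22 hr at 37C alongside 0.1 nM 17beta-estradiol final.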

Assay [15] can be described thus: qHTS assay to identify small molecule antagonists of the androgen receptor (AR) signaling pathway using the MDA cell line in the presence of 0.5 nM R1881 - cell viability counter screen (AID 1259242; active means well fitted curve in the direction sought with a large enough effect in the repeat runs; an effect the other way counts as inactive or inconclusive; further: nearly all actives have a fitted effect of over 45% in size). In outline:
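Fluorescence from CellTiter-Fluor, which reports protease activity of live cells, was read 30 min after reagent addition to MDA-kb2 cells that had been incubated 16 hr with compound and 0.5 nM R1881.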

Assay [16] is described as follows: qHTS assay to identify small molecule agonists of the estrogen related receptor signaling pathway with the pleiotropic PPARgamma coactivator (PGC) from Tox21 10K library (AID 1224842; active means well fitted curve in the direction sought with a large enough effect in the repeat runs; an effect the other way counts as inactive or inconclusive; further: nearly all actives have a fitted effect of over 15% in size; further: potency means the concentration at half of the fitted maximal effect). In outline:
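Luminescence from One-Glo (30 min, room temperature) measured after PGC/ERR cells had 18 h at 37 C with pinned compound (23 nL in DMSO). Cells had been seeded at 2,000 per well and pre-incubated 6 h.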

Results filed as inconclusive are left out. The source holds several records for some structures; these can differ, active in one and inactive in another. Activity calls are given as the source filed them. Unless noted, the call rests on the fitted dose curve.

Acetylcholinesterase (Homo sapiens), sequence (P22303 whole entry, looked up): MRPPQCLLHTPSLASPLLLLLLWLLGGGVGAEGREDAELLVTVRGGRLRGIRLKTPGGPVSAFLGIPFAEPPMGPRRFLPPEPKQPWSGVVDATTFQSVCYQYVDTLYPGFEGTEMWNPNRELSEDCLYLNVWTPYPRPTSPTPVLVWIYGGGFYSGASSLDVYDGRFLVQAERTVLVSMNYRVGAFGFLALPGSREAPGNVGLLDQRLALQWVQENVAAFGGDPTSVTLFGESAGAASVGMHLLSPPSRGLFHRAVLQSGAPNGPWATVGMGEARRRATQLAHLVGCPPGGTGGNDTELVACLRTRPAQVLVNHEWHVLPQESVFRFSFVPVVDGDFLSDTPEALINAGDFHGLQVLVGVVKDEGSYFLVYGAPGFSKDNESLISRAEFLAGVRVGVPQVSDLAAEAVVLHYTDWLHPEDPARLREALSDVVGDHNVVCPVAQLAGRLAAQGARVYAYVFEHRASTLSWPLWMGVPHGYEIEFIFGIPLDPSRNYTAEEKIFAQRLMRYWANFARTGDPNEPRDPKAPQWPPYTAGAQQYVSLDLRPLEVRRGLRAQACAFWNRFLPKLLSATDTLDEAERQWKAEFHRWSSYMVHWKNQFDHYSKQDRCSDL
Estrogen receptor (Homo sapiens), sequence (P03372 whole entry, looked up): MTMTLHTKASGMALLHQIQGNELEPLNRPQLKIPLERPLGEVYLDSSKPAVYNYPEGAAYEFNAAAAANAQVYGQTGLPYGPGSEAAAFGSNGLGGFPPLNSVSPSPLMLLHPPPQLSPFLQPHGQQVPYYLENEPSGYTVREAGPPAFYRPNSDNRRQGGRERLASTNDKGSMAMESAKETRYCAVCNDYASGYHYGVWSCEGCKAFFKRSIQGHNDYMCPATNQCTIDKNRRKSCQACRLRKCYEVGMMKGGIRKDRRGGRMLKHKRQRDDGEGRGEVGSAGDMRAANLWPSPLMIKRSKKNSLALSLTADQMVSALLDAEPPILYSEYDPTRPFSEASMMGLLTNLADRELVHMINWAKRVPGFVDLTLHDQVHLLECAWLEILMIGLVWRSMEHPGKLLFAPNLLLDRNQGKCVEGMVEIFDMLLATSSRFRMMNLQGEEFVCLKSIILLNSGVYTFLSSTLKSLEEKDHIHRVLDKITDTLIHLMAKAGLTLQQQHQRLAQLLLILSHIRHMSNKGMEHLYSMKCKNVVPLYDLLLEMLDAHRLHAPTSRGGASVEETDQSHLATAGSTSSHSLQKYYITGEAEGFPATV
Glucocorticoid receptor (Homo sapiens), sequence (P04150 whole entry, looked up): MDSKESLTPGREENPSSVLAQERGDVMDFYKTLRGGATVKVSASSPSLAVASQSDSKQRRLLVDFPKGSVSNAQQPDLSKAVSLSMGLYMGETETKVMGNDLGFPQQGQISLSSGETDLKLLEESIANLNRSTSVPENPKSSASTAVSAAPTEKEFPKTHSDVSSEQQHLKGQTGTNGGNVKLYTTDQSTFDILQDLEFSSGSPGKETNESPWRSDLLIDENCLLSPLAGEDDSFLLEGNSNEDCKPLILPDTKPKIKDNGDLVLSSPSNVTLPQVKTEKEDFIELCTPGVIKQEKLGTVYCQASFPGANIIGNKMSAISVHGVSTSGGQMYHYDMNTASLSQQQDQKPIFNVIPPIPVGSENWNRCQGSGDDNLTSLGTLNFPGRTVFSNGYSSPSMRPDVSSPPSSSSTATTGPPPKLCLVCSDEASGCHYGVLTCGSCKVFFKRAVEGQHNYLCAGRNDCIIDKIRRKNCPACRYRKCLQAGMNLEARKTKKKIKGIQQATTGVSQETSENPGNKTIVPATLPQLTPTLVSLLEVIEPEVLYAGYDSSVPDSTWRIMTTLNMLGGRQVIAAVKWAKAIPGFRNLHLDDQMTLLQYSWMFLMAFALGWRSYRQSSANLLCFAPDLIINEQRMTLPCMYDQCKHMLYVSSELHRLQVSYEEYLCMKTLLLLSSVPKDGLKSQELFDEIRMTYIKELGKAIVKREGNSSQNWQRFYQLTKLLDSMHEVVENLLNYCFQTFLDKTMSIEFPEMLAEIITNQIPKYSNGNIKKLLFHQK
Luciferin 4-monooxygenase (Photinus pyralis), sequence (P08659 whole entry, looked up): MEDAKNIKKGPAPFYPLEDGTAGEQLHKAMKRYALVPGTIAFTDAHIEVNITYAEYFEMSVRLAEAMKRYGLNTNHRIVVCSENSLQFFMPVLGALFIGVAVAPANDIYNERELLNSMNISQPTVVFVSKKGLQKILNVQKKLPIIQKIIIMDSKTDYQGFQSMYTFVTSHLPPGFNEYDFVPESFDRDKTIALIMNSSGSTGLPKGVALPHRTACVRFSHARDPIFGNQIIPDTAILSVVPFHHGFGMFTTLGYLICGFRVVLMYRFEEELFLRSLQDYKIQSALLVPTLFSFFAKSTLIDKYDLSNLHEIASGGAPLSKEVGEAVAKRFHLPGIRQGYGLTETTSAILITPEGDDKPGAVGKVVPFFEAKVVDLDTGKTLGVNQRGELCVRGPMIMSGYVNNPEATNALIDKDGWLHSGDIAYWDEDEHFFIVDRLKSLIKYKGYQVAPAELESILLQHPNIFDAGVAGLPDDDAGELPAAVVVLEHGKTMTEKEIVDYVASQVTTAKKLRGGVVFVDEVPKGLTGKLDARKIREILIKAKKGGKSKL

`CC[N+](C)(CC)CCOC(=O)C(O)(c1ccccc1)c1ccccc1`: the Potency entry in assay [1], in [2], in [3] and in assay [4] was “inactive” in each case.

For `CCCCNCC(O)c1ccc(O)cc1` (stereo unspecified), the Potency entry in assay [4] was “inactive”.

As to `O=[N+]([O-])c1ccccc1Cl`, the Potency result in assay [5], in [7] and in assay [8] was “inactive” throughout. In addition, the compound was called inactive in assay [6].

As to `C=CC(=O)OCCCCCCCC(C)C`, the Potency result in [9], in [10], in [11], in [12] and in assay [13] was “inactive” throughout.

Take `Oc1c(Cl)cc(Cl)cc1Cl`: the outcome in assay [6] was inactive. Further, in assay [7], the Potency result was “inactive”.

Take `N#CCCNCCC#N`: the Potency entry in [10], in assay [11], in assay [12] and in assay [13] was “inactive” throughout.

Regarding `CCC1(c2cnc[nH]2)Cc2ccccc2C1`, the Potency entry in assay [3], in [14], in [15], in assay [10], in [11] and in assay [12] was “inactive” throughout. The Potency result in assay [13] is “inactive”.

Turning to `NC(=Nc1ccccc1)Nc1ccccc1`, the Potency in assay [16] is 12.2 µM (active); in [10] it was 63.3 µM (active) and inactive. For the same compound, the Potency result in assay [8], in assay [11], in assay [12] and in [13] was “inactive” each time.

Regarding `c1ccccc1`, the Potency entry in assay [1], in [3], in [14], in assay [15], in [10] and in [11] was “inactive” in each case. In assay [13], the Potency result is “inactive”.

Take `Cc1cc([N+](=O)[O-])ccc1N`: the Potency result in assay [9], in assay [8], in assay [10], in assay [11], in [12] and in assay [13] was “inactive” in each case.

For `COc1ccccc1[N+](=O)[O-]`, the Potency result in [16], in [9], in [8], in assay [10], in assay [11] and in assay [12] was “inactive” throughout. Further, the Potency entry in [13] is “inactive”.

As for `C[C@@]12C(=O)OC(=O)[C@]1(C)C1CCC2O1`, the Potency in assay [9] is 22 µM (active); in assay [8], 0.376 µM (active). For the same compound, the Potency entry in assay [10], in assay [11] and in [12] was “inactive” each time.

With `O=P(OC(CCl)CCl)(OC(CCl)CCl)OC(CCl)CCl`, the Potency entry in assay [16], in assay [9], in assay [8], in assay [10], in assay [11] and in assay [12] was “inactive” throughout. Moreover, the Potency entry in [13] is “inactive”.

`CN(C)CCCCCCN(C)C`: the Potency result in assay [1], in assay [14] and in assay [15] was “inactive” throughout.

For the compound `Clc1nc(Cl)c(Cl)c(Cl)c1Cl`, the Potency entry in assay [16], in assay [9], in assay [10], in [11], in assay [12] and in assay [13] was “inactive” each time.

As for `CNc1ccccc1`, the Potency result in assay [1], in assay [9], in [10], in assay [11], in assay [12] and in assay [13] was “inactive” each time.

In the case of `Cc1ccc([N+](=O)[O-])cc1N`, the Potency result in assay [9], in assay [10], in assay [11], in assay [12] and in [13] was “inactive” each time.

In the case of `CC(C)(C)c1ccc(O)cc1`, the outcome in [6] was inactive. In assay [7], the Potency result was “inactive”.

For the compound `O=[N+]([O-])c1cccc(Cl)c1Cl`, the Potency entry in [16], in [10], in [11], in assay [12] and in assay [13] was “inactive” in each case.

On to `N#CC1(O)CCCCC1`, for which the Potency entry in assay [9], in [10], in [11], in assay [12] and in assay [13] was “inactive” in each case.

With `CCC1(CC)C(=O)NC(=O)N(C)C1=O`, the Potency result in [1], in assay [2], in assay [3] and in assay [4] was “inactive” in each case.

As for `Cc1cccc(C)c1`, the Potency result in assay [1], in [16], in assay [9], in assay [8], in [10] and in assay [11] was “inactive” throughout. Besides, the Potency entry in assay [12] and in assay [13] was “inactive” throughout.

For `CCc1cccc(C)c1N`, the Potency entry in assay [1], in assay [16], in assay [9], in assay [10], in assay [11] and in [13] was “inactive” throughout. Also, the Potency in assay [12] was 34.5 µM (active) and inactive.
